Measurements published in PubChem BioAssay AID1159580 (chemical genetic matrix, 2015).
Values joined by “and” are separate entries in the source; they are usually repeats but may differ in a detail not shown here. Equal values may be shown once. About 2,000 (36%) of roughly 5,500 compounds were called active. Inconclusive results (about 18%) are left out. Cut-off read from the data, not from the text of the source: active = normalized growth mostly below about 0.91 (no sharp cut-off); inconclusive = no clear call, values can overlap the other calls; inactive = mostly above about 0.92. The list shows a part of the results.

Assay: chemical genetic growth profiling, strain panel (AID 1159580);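 note: tested at 20 µM; growth read once vehicle control cultures reached saturation at 30 °C; 1 = growth at the plate median or of vehicle wells; lower values mean less growth of the strain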
Conditions: growth OD

Measured: normalized growth

Cc1ccc(S(=O)(=O)NC(=O)NN2CCCCCC2)cc1
inactive: S. cerevisiae deletion strains, locus YJR075W, strain HOC1, active compounds read low 1.03 | S. cerevisiae deletion strains, locus YKL009W, strain mrt4, active compounds read low 1.03 | S. cerevisiae deletion strains, locus YKL068W, active compounds read low 0.988 | S. cerevisiae deletion strains, locus YKL085W, strain MDH1 (second series), active compounds read low 0.977 | S. cerevisiae deletion strains, locus YKL085W, strain MDH1, active compounds read low 0.977 | S. cerevisiae deletion strains, locus YKL160W, strain elf1, active compounds read low 0.957 | S. cerevisiae deletion strains, locus YKL190W, strain CNB1, active compounds read low 1 | S. cerevisiae deletion strains, locus YKR001C, strain vps1, active compounds read low 0.981 | S. cerevisiae deletion strains, locus YKR026C, strain gcn3, active compounds read low 0.992 | S. cerevisiae deletion strains, locus YKR091W, strain srl3, active compounds read low 0.983 | S. cerevisiae deletion strains, locus YLL001W, strain dnm1, active compounds read low 0.982 | S. cerevisiae deletion strains, locus YLL026W, active compounds read low 0.995 | S. cerevisiae deletion strains, locus YLL041C, strain sdh2, active compounds read low 0.99 | S. cerevisiae deletion strains, locus YLR027C, strain aat2, active compounds read low 0.99 | S. cerevisiae deletion strains, locus YLR039C, strain RIC1, active compounds read low 0.954 | S. cerevisiae deletion strains, locus YLR058C, strain SHM2, active compounds read low 0.992 | S. cerevisiae deletion strains, locus YLR102C, strain apc9, active compounds read low 0.985 | S. cerevisiae deletion strains, locus YLR113W, strain HOG1, active compounds read low 1.03 | S. cerevisiae deletion strains, locus YLR221C, strain rsa3, active compounds read low 1.02 | S. cerevisiae deletion strains, locus YLR258W, strain gsy2, active compounds read low 0.98 | S. cerevisiae deletion strains, locus YLR262C, strain YPT6 (second series), active compounds read low 0.961 | S. cerevisiae deletion strains, locus YLR262C, strain YPT6, active compounds read low 0.962 | S. cerevisiae deletion strains, locus YLR268W, strain sec22, active compounds read low 0.983 | S. cerevisiae deletion strains, locus YLR320W, strain mms22, active compounds read low 0.996 | S. cerevisiae deletion strains, locus YLR330W, strain CHS5, active compounds read low 0.994 | S. cerevisiae deletion strains, locus YLR342W, strain FKS1 (second series), active compounds read low 0.941 | S. cerevisiae deletion strains, locus YLR342W, strain FKS1, active compounds read low 0.987 | S. cerevisiae deletion strains, locus YLR357W, strain rsc2, active compounds read low 0.928 | S. cerevisiae deletion strains, locus YLR370C, strain arc18, active compounds read low 0.968 | S. cerevisiae deletion strains, locus YLR371W, strain rom2, active compounds read low 0.977 | S. cerevisiae deletion strains, locus YLR384C, strain iki3, active compounds read low 0.992 | S. cerevisiae deletion strains, locus YLR418C, strain cdc73, active compounds read low 0.989 | S. cerevisiae deletion strains, locus YML016C, strain PPZ1, active compounds read low 0.991 | S. cerevisiae deletion strains, locus YML032C, strain rad52, active compounds read low 0.992 | S. cerevisiae deletion strains, locus YML120C, strain ndi1, active compounds read low 1 | S. cerevisiae deletion strains, locus YML124C, strain tub3, active compounds read low 0.988 | S. cerevisiae deletion strains, locus YMR058W, strain fet3, active compounds read low 0.994 | S. cerevisiae deletion strains, locus YMR078C, strain ctf18, active compounds read low 0.968 | S. cerevisiae deletion strains, locus YMR125W, strain sto1, active compounds read low 0.988 | S. cerevisiae deletion strains, locus YMR129W, active compounds read low 0.987 | S. cerevisiae deletion strains, locus YMR205C, strain PFK2, active compounds read low 1.01 | S. cerevisiae deletion strains, locus YMR223W, strain ubp8, active compounds read low 0.97 | S. cerevisiae deletion strains, locus YMR231W, strain pep5, active compounds read low 0.986 | S. cerevisiae deletion strains, locus YMR263W, strain SAP30, active compounds read low 0.998 | S. cerevisiae deletion strains, locus YMR307W, strain GAS1, active compounds read low 0.956 and 1 | S. cerevisiae deletion strains, locus YNL067W, strain RPL9B, active compounds read low 1.02 | S. cerevisiae deletion strains, locus YNL071W, strain lat1, active compounds read low 0.99 | S. cerevisiae deletion strains, locus YNL128W, strain TEP1, active compounds read low 0.988 | S. cerevisiae deletion strains, locus YNL153C, strain GIM3, active compounds read low 1.05 and 1 | S. cerevisiae deletion strains, locus YNL175C, strain NOP13, active compounds read low 0.991 | S. cerevisiae deletion strains, locus YNL183C, strain NPR1, active compounds read low 0.946 | S. cerevisiae deletion strains, locus YNL197C, strain WHI3, active compounds read low 0.974 | S. cerevisiae deletion strains, locus YNL209W, strain ssb2, active compounds read low 0.968 | S. cerevisiae deletion strains, locus YNL224C, strain SQS1, active compounds read low 1 | S. cerevisiae deletion strains, locus YNL233W, strain BNI4, active compounds read low 1.04 | S. cerevisiae deletion strains, locus YNL248C, strain rpa49, active compounds read low 0.961 | S. cerevisiae deletion strains, locus YNL250W, strain rad50, active compounds read low 0.949 | S. cerevisiae deletion strains, locus YNL271C, strain bni1, active compounds read low 0.983 | S. cerevisiae deletion strains, locus YNL298W, strain CLA4, active compounds read low 0.965 | S. cerevisiae deletion strains, locus YNL307C, strain MCK1, active compounds read low 0.983 | S. cerevisiae deletion strains, locus YNL322C, strain KRE1 (second series), active compounds read low 0.965 | S. cerevisiae deletion strains, locus YNL322C, strain KRE1, active compounds read low 1 | S. cerevisiae deletion strains, locus YNR049C, strain mso1, active compounds read low 0.967 | S. cerevisiae deletion strains, locus YNR052C, strain pop2, active compounds read low 0.974 | S. cerevisiae deletion strains, locus YOL006C, strain TOP1, active compounds read low 1.02 | S. cerevisiae deletion strains, locus YOL012C, strain htz1 1.06 | S. cerevisiae deletion strains, locus YOL147C, strain pex11, active compounds read low 0.975 | S. cerevisiae deletion strains, locus YOR001W, strain rrp6, active compounds read low 1.03 | S. cerevisiae deletion strains, locus YOR061W, strain CKA2, active compounds read low 0.994 | S. cerevisiae deletion strains, locus YOR069W, strain VPS5, active compounds read low 0.994 | S. cerevisiae deletion strains, locus YOR070C, strain gyp1, active compounds read low 0.979 | S. cerevisiae deletion strains, locus YOR080W, strain dia2, active compounds read low 0.979 | S. cerevisiae deletion strains, locus YOR083W, strain WHI5 (second series), active compounds read low 0.971 | S. cerevisiae deletion strains, locus YOR083W, strain WHI5, active compounds read low 0.927 | S. cerevisiae deletion strains, locus YOR106W, strain vam3, active compounds read low 0.984 | S. cerevisiae deletion strains, locus YOR136W, strain idh2, active compounds read low 0.984 | S. cerevisiae deletion strains, locus YOR144C, strain elg1, active compounds read low 0.974 | S. cerevisiae deletion strains, locus YOR184W, strain ser1, active compounds read low 1 | S. cerevisiae deletion strains, locus YOR231W, strain MKK1, active compounds read low 1 | S. cerevisiae deletion strains, locus YOR265W, strain rbl2, active compounds read low 1 | S. cerevisiae deletion strains, locus YOR270C, strain vph1, active compounds read low 1.02 | S. cerevisiae deletion strains, locus YOR290C, strain snf2, active compounds read low 0.957 | S. cerevisiae deletion strains, locus YOR316C, strain cot1, active compounds read low 0.992 | S. cerevisiae deletion strains, locus YPL051W, strain arl3, active compounds read low 0.969 | S. cerevisiae deletion strains, locus YPL078C, strain atp4, active compounds read low 0.98 | S. cerevisiae deletion strains, locus YPL106C, strain sse1, active compounds read low 0.957 | S. cerevisiae deletion strains, locus YPL240C, strain hsp82, active compounds read low 0.988 | S. cerevisiae deletion strains, locus YPL241C, strain CIN2, active compounds read low 0.999 | S. cerevisiae deletion strains, locus YPL256C, strain CLN2, active compounds read low 1.01 | S. cerevisiae deletion strains, locus YPR119W, strain clb2, active compounds read low 0.983 | S. cerevisiae deletion strains, locus YPR141C, strain kar3, active compounds read low 0.976 | S. cerevisiae deletion strains, locus YPR163C, strain tif3, active compounds read low 0.982 | S. cerevisiae deletion strains, locus YPR167C, strain met16, active compounds read low 0.991 | S. cerevisiae deletion strains, strain wtn01, active compounds read low 1.01 | S. cerevisiae strains, strain wild type, active compounds read low 1
